High-throughput results from PubChem.
Sampled rows, rich in hits. Any-hit rate of the full collection: about 11%.
HEK cytotox – kills HEK 293 cells; 94,000 compounds, 6.6% hits; HEK 293 viability, ATP luminescence (CellTiter-Glo), 48-72 h; AID 1345083; Potency, µM (doses to about 115 µM), actives largely listed as inhibitors; note: nearly all actives have a fitted effect of over 60% in size
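Read-out: CellTiter-Glo ATP luminescence. Cells: HEK 293, 250 cells/well. Exposure: 48 or 72 hr, 37 degree Celsius.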
hNpr1 antagonist – antagonists of human natriuretic peptide receptor Npr1; P16066; HEK293 hNpr1 GloSensor cGMP, ANP-stimulated luminescence; Potency, µM (highest dose often 46.3 µM), hits mostly inhibitors; 76,000 compounds, 1.6% hits; calls by dose curve; note: nearly all actives have a fitted effect of over 60% in size
Target sequence (P16066 whole entry, looked up): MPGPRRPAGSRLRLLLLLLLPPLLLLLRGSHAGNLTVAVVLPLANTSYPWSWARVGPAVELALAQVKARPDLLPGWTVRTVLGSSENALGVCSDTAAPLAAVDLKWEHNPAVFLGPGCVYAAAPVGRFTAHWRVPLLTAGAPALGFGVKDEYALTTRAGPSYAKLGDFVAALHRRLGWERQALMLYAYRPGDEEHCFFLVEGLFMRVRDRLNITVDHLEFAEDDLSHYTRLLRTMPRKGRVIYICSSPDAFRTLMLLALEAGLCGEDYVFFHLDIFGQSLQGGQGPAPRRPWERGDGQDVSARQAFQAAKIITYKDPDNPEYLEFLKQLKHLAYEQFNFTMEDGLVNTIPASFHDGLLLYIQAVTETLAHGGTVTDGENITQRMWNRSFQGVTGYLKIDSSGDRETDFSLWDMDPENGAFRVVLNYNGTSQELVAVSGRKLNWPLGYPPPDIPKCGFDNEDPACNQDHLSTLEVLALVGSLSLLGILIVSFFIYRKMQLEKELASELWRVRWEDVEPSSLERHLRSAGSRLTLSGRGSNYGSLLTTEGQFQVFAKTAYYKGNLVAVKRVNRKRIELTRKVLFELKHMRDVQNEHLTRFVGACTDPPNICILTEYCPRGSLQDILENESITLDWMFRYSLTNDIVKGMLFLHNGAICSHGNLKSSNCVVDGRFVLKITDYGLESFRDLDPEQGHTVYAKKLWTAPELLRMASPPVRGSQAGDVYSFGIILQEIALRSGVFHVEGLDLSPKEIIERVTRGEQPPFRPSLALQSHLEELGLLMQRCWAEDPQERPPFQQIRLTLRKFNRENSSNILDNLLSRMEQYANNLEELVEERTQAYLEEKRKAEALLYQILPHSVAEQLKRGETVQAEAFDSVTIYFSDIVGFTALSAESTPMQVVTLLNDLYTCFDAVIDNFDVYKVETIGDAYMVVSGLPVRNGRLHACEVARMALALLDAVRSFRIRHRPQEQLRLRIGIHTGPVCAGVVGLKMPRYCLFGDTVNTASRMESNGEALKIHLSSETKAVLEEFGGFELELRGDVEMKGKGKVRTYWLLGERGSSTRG
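Compound pre-incubated 30 min at room temperature on GloSensor-loaded HEK293 cells stably carrying hNpr1 and the pGS-40F cGMP biosensor. Stimulation uses hNppA at 0.1 nM final; luminescence is taken at baseline and 20 min post-agonist.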
3T3 cytotox – cytotoxic compounds in NIH 3T3 cells. NIH 3T3 viability, CellTiter-Glo ATP luminescence, 48-72 h. Potency, µM (titrated, usually from 96.7 µM), actives largely listed as inhibitors. 94,000 compounds, 4.3% hits. AID 1345082; note: nearly all actives have a fitted effect of over 55% in size
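Cytotoxicity is measured as loss of cellular ATP: NIH 3T3 cells (400/well) are exposed to compound for 48 or 72 hr at 37 °C, then CellTiter-Glo luminescence is imaged after 10 min at room temperature.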
Luciferase inh – Photinus pyralis luciferase inhibition | purified P. pyralis luciferase, luminescence, biochemical | Potency, µM (series often up to 115 µM), actives largely listed as inhibitors | 76,000 compounds, 2.5% hits | AID 1347043; note: nearly all actives have a fitted effect of over 65% in size
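Purified 10nM P. pyralis luciferase with 10uM D-luciferin and 10uM ATP in 50mM Tris acetate pH 7.5, 10mM Mg acetate, 0.01% Tween-20, 0.05% BSA. qHTS titration; luminescence read by CCD imager.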
Large screens that a line does not name were inactive; ! = not active in a repeat. Unless noted, calls come from the whole dose curve; as a rule, active = well fitted curve in the direction sought with a large enough effect; inconclusive = small, poorly fitted or top-dose-only effect, or another doubt; inactive = no such curve, though single readings can be large; an effect the other way counts as inactive or inconclusive.

O=C(Cc1c(F)cccc1Cl)N1CCC(c2noc(COc3ccc(F)cc3)n2)CC1	HEK cytotox 89µM, hNpr1 antagonist inconclusive, 3T3 cytotox inconclusive
COc1ccc(NC(=O)[C@@H]2C[C@@H](c3ccc(F)cc3)N(Cc3ccccc3)C2)cc1OC	3T3 cytotox inconclusive
COc1ccc(CN(C)Cc2ccc(F)cc2)cc1	none
COc1ccc(OC)c(CN2CCc3ncc(C(=O)Nc4ccccc4)n3CC2)c1	HEK cytotox 112µM, 3T3 cytotox inconclusive
Cc1ccc(C2Cn3cnc(C(=O)N4CCC(C(=O)NCc5ccc(F)cc5)CC4)c3CO2)cc1 (centres undefined)	Luciferase inh 35µM
CCNc1ncnc2sc3c(c12)CCN(C(=O)c1ccnn1C)C3	3T3 cytotox inconclusive
COc1cccc(NC(=O)[C@@H]2C[C@@H](c3cccc(C(F)(F)F)c3)N(CC3CCOCC3)C2)c1	HEK cytotox inconclusive, 3T3 cytotox inconclusive
COc1ccc(CNC(=O)C[C@@H]2CCNC[C@@H]2Cc2cc(-c3ccc(C(C)(C)C)cc3)on2)cc1	HEK cytotox inconclusive, 3T3 cytotox 25.1µM
COc1ccc(CN2CCC(c3nn(Cc4ccccc4)c(=O)[nH]3)CC2)cc1	none
Cc1ccccc1C(=O)N1CCC(N2C(=O)c3c(c(C)nn3-c3ccccc3)C2C)C1 (centres undefined)	HEK cytotox 44.7µM, 3T3 cytotox inconclusive (no result: hNpr1 antagonist, Luciferase inh)
CCc1cccc2c(C(CC(=O)NCC(C)C)c3cccc([N+](=O)[O-])c3)c[nH]c12 (centres undefined)	HEK cytotox inconclusive, 3T3 cytotox 35µM
O=C1NC(=NC2CCCCC2)C2(CCN(Cc3ccsc3)C2)N1c1cccnc1 (centres undefined)	3T3 cytotox inconclusive (no result: hNpr1 antagonist, Luciferase inh)
COc1ccc(-c2ccc(C(=O)N3CCN(C(=O)c4ccc(F)cc4)CC3)cc2)nn1	none (no result: hNpr1 antagonist, Luciferase inh)
Cc1ccc(C(=O)N2CCCN(CCn3nc4n(c3=O)CCCC4)CC2)cc1	none (no result: hNpr1 antagonist, Luciferase inh)
O=C(O)Cn1ccc2cc(OCC3CCN(C(=O)Cc4ccccc4)CC3)cnc21	3T3 cytotox 100µM
COc1ccc(-c2ccc(C(=O)N3CCN(C(=O)N4CCOCC4)CC3)cc2)nn1	none (no result: hNpr1 antagonist, Luciferase inh)
O=C(NCc1cccnc1)c1ccc(N2CCC(NCCCn3ncc4ccccc43)CC2)cc1	HEK cytotox inconclusive, 3T3 cytotox 17.8µM
Oc1ccccc1-c1cc(C2=CCOCC2)c2cncn2c1	HEK cytotox 100µM, 3T3 cytotox 63.1µM
COc1cc(CNC(C)C)ccc1OCC(O)CN1CCSCC1 (centres undefined)	none
CCc1nc2c(c(-c3ccc(OC)cc3)n1)CCN(C(=O)c1ccccc1)CC2	3T3 cytotox inconclusive (no result: hNpr1 antagonist, Luciferase inh)
O=C(Nc1ccc(Oc2ccccc2)cc1)N[C@H]1CO[C@H]2[C@@H]1OC[C@H]2OC(=O)Nc1cccc(C(F)(F)F)c1	none
O=C(C1CC1)N1CCN(c2ccc3nnc(C4CC4)n3n2)CC1	3T3 cytotox inconclusive (no result: hNpr1 antagonist, Luciferase inh)
CC(=O)NCc1nnc2n1C(C(=O)Nc1ccc(F)cc1)CC2 (centres undefined)	none (no result: hNpr1 antagonist, Luciferase inh)
Cn1cc(CN2CCCC23CCN(c2ncccn2)CC3)c(-c2ccccc2)n1	none
O=C1OCCCN1CCNc1ccc(-c2nc(-c3ccccc3F)no2)cn1	HEK cytotox inconclusive, Luciferase inh 35µM
COc1ccc(NC(=O)c2ccc3c(c2)OCCN(c2ccccc2)C3)cn1	HEK cytotox inconclusive, hNpr1 antagonist inconclusive, 3T3 cytotox inconclusive
O=C(c1cccc(C(F)(F)F)c1)N1CCN(CCCn2nc3n(c2=O)CCCC3)CC1	none (no result: hNpr1 antagonist, Luciferase inh)
CN1Cc2ccccc2N(CC(O)Cc2ccccc2)CCC1=O (centres undefined)	3T3 cytotox inconclusive (no result: hNpr1 antagonist, Luciferase inh)
COc1cc(Cl)ccc1C(=O)N1CCC2(CC1)NC(=O)N(c1ccc(F)cc1)N2	HEK cytotox 13µM, 3T3 cytotox inconclusive
Cc1cccc(N2CCN(C(=O)c3ccc4c(c3)N(C(=O)c3ccccc3)CC4)CC2)c1C	HEK cytotox 28.2µM, 3T3 cytotox 31.6µM
CN1CCC(Cn2ccc3c(N4CCOCC4)nc(-c4ccc5cn[nH]c5c4)cc32)CC1	HEK cytotox 100µM, 3T3 cytotox 40µM
Cc1csc(NC(=O)C2(C)COCc3cnc(Nc4ccccc4)nc32)n1 (centres undefined)	HEK cytotox 79µM, 3T3 cytotox inconclusive
Cc1noc(-c2ccc(OC3CN(C(=O)NC4CCCCC4)C3)cc2)n1	HEK cytotox 40µM, hNpr1 antagonist inconclusive, 3T3 cytotox inconclusive
CC(=O)N1CCCN(c2ncnc3c2CN(C2CCCC2)C(=O)CN3C)CC1	none (no result: hNpr1 antagonist, Luciferase inh)
O=C(NCC1CCCCC1)c1nc2sccn2c1-c1cccnc1	3T3 cytotox inconclusive (no result: hNpr1 antagonist, Luciferase inh)
COc1cccc(CN2CCCN(Cc3ccncc3)C(c3ccccc3)CC(=O)NCC2)c1 (centres undefined)	HEK cytotox inconclusive, 3T3 cytotox inconclusive
Cc1nn(-c2ccc(F)cc2)c(Oc2ccccc2F)c1CCC(=O)NCc1ccco1	HEK cytotox inconclusive, 3T3 cytotox 35.5µM
CCOC(=O)C(Cc1cccc(N2CCN(C(=O)c3ccccc3F)CC2)c1)OC (centres undefined)	HEK cytotox inconclusive (no result: hNpr1 antagonist, Luciferase inh)
COCCN1C(=O)c2ccccc2C(C(=O)Nc2nc3ccccc3s2)C12CCCCC2 (centres undefined)	HEK cytotox inconclusive, 3T3 cytotox 45µM, Luciferase inh inconclusive
O=C(c1ccncc1)N1CC(Oc2ccc(-c3noc(-c4ccccc4)n3)cc2)C1	HEK cytotox inconclusive, Luciferase inh inconclusive
Cn1cc(-c2cccc(OC(F)(F)F)c2)c2nc(CN3CCNC(=O)C3)cn2c1=O	3T3 cytotox 100µM
CC(C)CNC(=O)c1cn2cc(-c3ccccc3)sc2n1	HEK cytotox 70.8µM, 3T3 cytotox inconclusive (no result: hNpr1 antagonist, Luciferase inh)
Cc1nc2n(c1C(=O)Nc1cccc(Cl)c1C)CCC(Nc1ccc(F)cc1)C2 (centres undefined)	HEK cytotox 89µM, 3T3 cytotox inconclusive
Cc1nn(-c2ccc(F)cc2)c(Oc2cccc(F)c2)c1CCC(=O)N(C)C(C)C	HEK cytotox 50.1µM, 3T3 cytotox inconclusive
Cc1ccc([S+](=O)([O-])N2CCC(C(=O)N3CCCC(c4nc5ncccc5[nH]4)C3)CC2)cc1 (centres undefined)	HEK cytotox 28µM, 3T3 cytotox inconclusive (no result: hNpr1 antagonist, Luciferase inh)
Cc1noc(C)c1-c1cc2cc(CO)oc2c(NCC2CCOCC2)n1	HEK cytotox inconclusive, 3T3 cytotox 22.4µM
CS(=O)(=O)N1CCc2ccc(C(=O)Nc3ccc(Cl)c(C(F)(F)F)c3)cc21	HEK cytotox 20µM, hNpr1 antagonist inconclusive, Luciferase inh 18µM
Fc1cccc(CN2CCNc3cc(Nc4cccnc4)ncc3C2)c1	HEK cytotox inconclusive, 3T3 cytotox 32µM, Luciferase inh 35µM
Cc1cc(-c2cnc3[nH]cc(CC(N)=O)c3c2)ccn1	3T3 cytotox inconclusive
COc1ccc(-c2nccc3c(=O)cc(N(C)C)oc23)cn1	3T3 cytotox 50µM
